From PubChem BioAssay
Tb PYK inh: T. brucei pyruvate kinase inhibition. Q57TT1. TbPYK enzyme, Kinase-Glo Plus ATP luminescence, 45 min. Potency, µM (highest dose often 76.8 µM), inactives show at the top dose activity, negative = inhibition, actives largely listed as inhibitors. 410,000 compounds, 0.12% hits; further: potency means the concentration at half of the fitted maximal effect; on the % scale 0 is the no-effect control and ±100 the full control effect; nearly all actives have a fitted effect of over 50% in size
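Assay buffer: 50 mM TEA pH 7.2, 100 mM KCl, 10 mM MgCl2, 0.05% BSA, 0.01% Tween-20. Pyruvate kinase from T. brucei plus substrate met compound, then ADP (130 uM final). Luminescence was read post 45 min RT.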
Shiga inhibitor: inhibitors of Shiga toxin in Vero cells | Vero cells, Shiga toxin protein synthesis inhibition reporter | inhibition, % at 38.7 µM | 290,000 compounds, 9.2% hits | AID 2315; in the data active means inhibition mostly above about 28%, no sharp cut-off; inactive means mostly below about 43%; further: 0% is about no effect
Sm TGR inh: S. mansoni TGR enzyme inhibition; Q962Y6; purified TGR, DTNB reduction, TNB absorbance 405 nm; Potency, µM (highest dose often 114 µM), without a hit: at the top dose activity change, negative = inhibition, actives largely listed as inhibitors; 360,000 compounds, 3% hits; further: potency means the concentration at half of the fitted maximal effect; on the % scale 0 is the no-effect control and ±100 the full control effect; nearly all actives have a fitted effect of over 60% in size
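First, TGR (20 nM dispensed) and NADPH were mixed with compound. Second, a 15 min room-temperature incubation followed. Third, further NADPH and then DTNB were added to start the reaction. Finally, TNB absorbance was monitored kinetically.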
LmPK inhibitor: blocks Leishmania mexicana pyruvate kinase activity | AID 1721 | purified LmPK, Kinase-Glo ATP luminescence, 1 h | Potency, µM (series often up to 57.5 µM), for the others: at the highest dose activity change, negative = inhibition, most hits filed as inhibitors | 290,000 compounds, 0.37% hits; further: potency means the concentration at half of the fitted maximal effect; on the % scale 0 is the no-effect control and ±100 the full control effect
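Purified LmPK (0.1 nM) converted ADP (0.1 mM) to ATP with PEP (0.5 mM) in imidazole buffer pH 7.2 with KCl and MgCl2, 1 h at room temperature. ATP was read by Kinase-Glo luminescence; data normalized to uninhibited and no-enzyme controls.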
Giardia FBPA inh: inhibitors of Giardia lamblia fructose-1,6-bisphosphate aldolase. Potency, µM (series often up to 59.6 µM), for the others: at the highest dose activity, negative = inhibition, actives largely listed as inhibitors. 290,000 compounds, 0.71% hits. purified Giardia FBPA. A8B2U2; further: potency means the concentration at half of the fitted maximal effect; on the % scale 0 is the no-effect control and ±100 the full control effect; nearly all actives have a fitted effect of over 55% in size
Target sequence (A8B2U2 whole entry, looked up): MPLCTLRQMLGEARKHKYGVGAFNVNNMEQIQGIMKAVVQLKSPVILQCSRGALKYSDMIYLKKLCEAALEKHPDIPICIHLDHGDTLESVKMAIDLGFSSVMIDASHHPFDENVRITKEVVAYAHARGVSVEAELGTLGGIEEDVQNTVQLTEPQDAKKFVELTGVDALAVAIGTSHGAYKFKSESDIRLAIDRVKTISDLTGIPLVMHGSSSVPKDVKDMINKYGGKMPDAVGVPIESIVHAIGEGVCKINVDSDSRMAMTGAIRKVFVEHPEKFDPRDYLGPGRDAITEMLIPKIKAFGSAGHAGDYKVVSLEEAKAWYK
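Giardia FBPA (40 nM reagent) was preincubated 10 min at RT with compound (up to 57.5 uM final), then substrate plus GAPDH/TPI/NAD/arsenate coupling system with diaphorase/resazurin was added; resorufin fluorescence (525/598 nm) was read after 20 min.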
CHX counter: counter-screen hit for Shiga toxin inhibitors, cycloheximide | cell reporter, cycloheximide protein synthesis inhibition counterscreen | max response, % | 300,000 compounds, 12% hits; in the data active means max response mostly above about 13%, no sharp cut-off; inactive means mostly below about 14%; further: read at 38.3 µM for the half of the compounds with a filed dose; 0% is about no effect
* = called active by the depositor; i = inactive; ? = inconclusive; · = not tested or not shown; + = active, no number; [ ] = remark or other dose. Shown is part of a subset that was picked to be rich in hits. Unless noted, the call rests on the fitted dose curve; in most records, active means well fitted curve in the direction sought with a large enough effect; inconclusive means small, poorly fitted or top-dose-only effect, or another doubt; inactive means no such curve, though single readings can be large; an effect the other way counts as inactive or inconclusive.

SMILES	Tb PYK inh	Shiga inhibitor	Sm TGR inh	LmPK inhibitor	Giardia FBPA inh	CHX counter
N#C/C(=C\c1ccc(N2CCCCC2)o1)C(=O)Nc1cccc(Br)c1	-10%	106*	?	0%	0%	58*
CCCc1cc(C(=O)Nc2nnc(C)s2)cs1	2%	128*	0%	3%	0%	33*
O=C(N/N=C/c1sc(N2CCOCC2)nc1-c1ccccc1)c1ccccc1Cl	0%	11	7%	3%	0%	2
Cn1c(=O)n(CCOc2ccc(Cl)cc2Cl)c2ccccc21	0%	-9	6%	2%	0%	-1
O=[N+]([O-])CC(=Nc1ccc(Cl)cc1)N/N=C\c1oc(O)c2ccccc12	1%	48	13µM*	-5%	-12%	21*
CC(C)(C)NC[C@H](O)CSc1nc(-c2ccc(C(N)=O)s2)cs1	1%	·	·	·	·	·
CCN1CCN(C(=O)c2cc(COc3ccc(F)c(F)c3)on2)[C@@H](C)C1=O	6%	·	·	·	·	·
O=C(O)c1ccc(/C=N\Nc2ccc(S(=O)(=O)N3CCOCC3)cc2[N+](=O)[O-])cc1	6%	-3	45µM*	1%	14%	-3
CSc1nc(N)nc(SCC(=O)Nc2cccc(F)c2)c1C#N	-21%	77*	-4%	3%	-4%	28
O=C(c1cccc(C(F)(F)F)c1)C1CCCN(C(=O)C2CCOCC2)C1 (centres undefined)	5%	4	-7%	0%	·	14*
C/C(=N\NC(=O)c1ccoc1C)c1cccc2ccccc12	5%	80*	7%	3%	-4%	62*
COc1cc(Cl)ccc1OCc1cc(C(=O)NC(C)Cc2cnccn2)no1 (centres undefined)	-2%	70*	-7%	-4%	·	42*
O=C(c1cnccn1)N1CCC2(CC1)CCN(c1ncccn1)CC2	-5%	·	·	·	5%	·
CCN(CC)c1ccc(C(=O)NC(=S)Nc2cc(S(=O)(=O)N3CCOCC3)ccc2-n2cncn2)cc1	2%	-8	-9%	4%	?	-4
O=C(/C=C/c1ccco1)Nc1cccc(S(=O)(=O)N2CCOCC2)c1	1%	13	-33%	-1%	3%	2
O=C(c1cccc(F)c1)N1CCC2(CC1)CN(c1ncccn1)C2	4%	·	·	·	4%	·
CCOC(=O)c1c(-c2ccc(C)cc2)csc1NC(=O)c1cc(=O)c2cc(C)c(C)cc2o1	1%	·	16%	·	·	·
C/C(=N/NC(=O)c1cccc(N2CCCC2=O)c1)c1ccncc1	2%	55*	2%	0%	1%	48*
O=C(c1ccccc1)c1cnc(-c2ccc(Cl)cc2)s1	·	116*	10%	?	2%	39*
O=C(c1cc(-c2ccc3c(c2)OCO3)on1)N1CCOCC1	-5%	+	-10%	?	0%	20*
Cc1nc2c(sc3nc4c(cc32)COC(C)(C)C4)c(=O)o1	-1%	-3	3%	-15%	-16%	5
COC(=O)c1nc(NC(=S)NC(=O)c2cccs2)sc1C	-2%	51*	?	-5%	·	23*
O=c1c2ccccc2cnn1-c1ccc2ccccc2c1	-2%	98*	-5%	-29%	0%	33*
Cc1cccc(NC(=O)c2ccc([N+](=O)[O-])o2)c1C	1%	-14	6%	0%	-11%	-4
COCCNC(=O)c1c[nH]c2ccc(S(=O)(=O)N(C)c3ccc(C)c(C)c3)cc2c1=O	-5%	43	5%	0%	9%	22*
SMILES	Tb PYK inh	Shiga inhibitor	Sm TGR inh	LmPK inhibitor	Giardia FBPA inh	CHX counter
CCOc1cc(/C=C2\C(=O)NC(=O)N(CCc3ccc(F)cc3)C2=O)ccc1O	-18%	-10	?	1%	-17%	-2
O=C(Cn1cc(SCc2ccccc2F)c2ccccc21)N1CCCCCC1	-2%	·	4%	·	·	·
COc1cccc(Nc2ccc(C(=O)O)cc2N)c1	-10%	74*	-13%	0%	1%	62*
Cc1c(NC(=O)c2cc(-n3cnnc3)ccc2Cl)cccc1-c1nc2ccccc2s1	-1%	37*	2%	0%	11%	23*
CCCCN=Cc1c(C)[nH]n(-c2ccccc2)c1=S	7.9µM*	34	0%	?	?	25*
C/C(=N\N=C\c1ccccc1F)c1nnn(-c2nonc2N)c1C	1%	80*	-12%	2%	4%	16*
C[S+](C)CC[C@H](N)C(=O)O	-4%	·	·	·	·	·
CCn1c(SCc2nc3ccccc3s2)nnc1-c1cccs1	-24%	59*	-12%	0%	-15%	59*
CC1CCCC(C)N1CCCNC(=O)c1ccc2nc(N3CCCCC3)sc2c1 (centres undefined)	-3%	59*	-16%	-6%	7%	18*
CSCC[C@H](NC(=O)[C@H](Cc1ccccc1)NC[C@@H](NC[C@@H](N)CS)C(C)C)C(=O)O	·	-10	·	·	0%	-4
CC(C)Oc1ccc(-c2nc(NCC3CCCO3)c3ccccc3n2)cc1 (centres undefined)	1%	47*	7%	-2%	-5%	20*
CCCC(=O)Nc1nc(-c2ccc3c(c2)OCCO3)cs1	-4%	93*	3%	0%	-7%	40*
Cc1ccc(C(=O)Nc2ccccc2C(=O)N2CCCCCC2)cc1	1%	-3	1%	7%	1%	2
Cc1cc(Cl)ccc1OCCCC(=O)N1CCCCC1	0%	37	-8%	4%	2%	35*
COc1cccc(Nc2ncnc3nc[nH]c23)c1	-10%	50*	3%	-25%	-20%	16*
O=C(/C=C/c1ccco1)N1CCC(Cc2ccccc2)CC1	-18%	84*	20µM*	0%	-3%	26*
Cc1occc1C(=O)Nc1nccs1	-10%	34	-5%	-12%	4%	8
Cc1ncc(C[n+]2csc(CCOP(=O)(O)OP(=O)(O)O)c2C)c(N)n1	0%	3	·	·	3%	9
CCOC(=O)CCCC(=O)N1CCOCCOCCOCC1	4%	23	16%	0%	12%	0
CCN(CC)c1ccc(NC(=O)c2ccc(Br)o2)cc1	-21%	41	-16%	-29%	-17%	43*
CCOC(=O)C(CC)n1cnc2c(nnn2-c2cccc(OC)c2)c1=O (centres undefined)	0%	18	6%	3%	3%	17*
CS(=O)c1ccccc1COC(=O)Nc1ccc(Cl)cc1 (centres undefined)	-6%	36	2%	6%	2%	16*
